Paper PMC4336329 (PLoS ONE, 2015)
The whole screen tested about 310,000 compounds, of which about 14,000 (4.5%) showed an effect of 50% or more. Effects have a minus sign here. The list comes from a sample in which strong results are over-represented; it also holds similar structures and randomly drawn compounds.

What follows are compounds tested against human ether-à-go-go-related gene (hERG) potassium channel (human, UniProt Q12809) (assay: primary screen, population patch clamp on CHO cells stably expressing hERG; higher = less effect of the substance).
Sequence of human ether-à-go-go-related gene (hERG) potassium channel (Q12809 whole entry, looked up): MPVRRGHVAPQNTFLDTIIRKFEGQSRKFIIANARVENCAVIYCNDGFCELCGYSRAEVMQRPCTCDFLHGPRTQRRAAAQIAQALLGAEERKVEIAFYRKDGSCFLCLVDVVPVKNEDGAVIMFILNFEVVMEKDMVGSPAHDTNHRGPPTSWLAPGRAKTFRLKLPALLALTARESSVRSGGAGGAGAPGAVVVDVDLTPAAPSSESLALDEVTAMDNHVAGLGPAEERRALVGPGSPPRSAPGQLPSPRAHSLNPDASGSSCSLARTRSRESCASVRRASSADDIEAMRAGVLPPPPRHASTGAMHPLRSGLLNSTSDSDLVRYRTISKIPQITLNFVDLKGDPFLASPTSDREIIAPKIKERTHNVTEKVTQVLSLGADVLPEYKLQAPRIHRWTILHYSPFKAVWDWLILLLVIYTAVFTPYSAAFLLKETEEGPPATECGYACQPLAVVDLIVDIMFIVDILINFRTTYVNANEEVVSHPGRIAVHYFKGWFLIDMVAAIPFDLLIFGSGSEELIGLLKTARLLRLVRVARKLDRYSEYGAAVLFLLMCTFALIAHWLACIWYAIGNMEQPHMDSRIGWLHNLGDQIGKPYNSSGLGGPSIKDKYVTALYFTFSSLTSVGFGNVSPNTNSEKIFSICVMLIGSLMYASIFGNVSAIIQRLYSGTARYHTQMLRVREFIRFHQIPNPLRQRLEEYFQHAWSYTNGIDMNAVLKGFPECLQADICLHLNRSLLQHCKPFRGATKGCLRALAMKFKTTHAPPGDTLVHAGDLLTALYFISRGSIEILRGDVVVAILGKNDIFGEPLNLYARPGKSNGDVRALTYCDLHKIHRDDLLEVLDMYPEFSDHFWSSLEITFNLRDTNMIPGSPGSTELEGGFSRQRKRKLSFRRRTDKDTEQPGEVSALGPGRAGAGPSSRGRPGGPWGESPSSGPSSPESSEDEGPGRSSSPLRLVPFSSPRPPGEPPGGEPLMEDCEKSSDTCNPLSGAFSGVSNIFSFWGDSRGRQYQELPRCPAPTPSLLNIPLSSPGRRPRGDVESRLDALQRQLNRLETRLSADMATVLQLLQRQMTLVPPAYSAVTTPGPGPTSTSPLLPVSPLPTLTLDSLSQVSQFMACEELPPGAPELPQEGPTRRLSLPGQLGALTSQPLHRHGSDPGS
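Further: peak tail current of the secondary pulse compared with the same well before compound.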

| Structure (SMILES) | hERG current change (%, negative = inhibition) at 10uM [%] |
| --- | --- |
| CSc1ccccc1NC(=O)Cn1ccsc1=N | 33.3 |
| COc1ccc(CC2(CO)CCN(S(=O)(=O)c3sccc3C)CC2)cc1 | -20.9 |
| CCCCn1c(N)c(N(CCOC)C(=O)C2CC(=O)N(c3cccc(SC)c3)C2)c(=O)[nH]c1=O (stereo not shown) | 14.4 |
| Cc1csc(N)n1 | 7.04 |
| COc1ccccc1NC(=O)c1sc(Cl)nc1C | 2.93 |
| COc1ccc(-n2ncc3c2CC(C)(C)CC3NC(=O)c2ccc(OC)o2)cc1 (stereo not shown) | -50.2 |
| COc1ccc(OCCn2cnc3ccccc32)cc1 | 0.789 |
| COCC1CCN(C(=O)c2cc(COc3ccc4c(c3)CCCC4)on2)C1 (stereo not shown) | -24.9 |
| N#CC1=C(SCc2ccccc2)NC(=O)C(C#N)C12CCCC2 (stereo not shown) | 1.97 |
| C=CCNC(=O)CN1CCC(n2nnc3cc(C(F)(F)F)ccc32)CC1 | -50.7 |
| C/C(=C\C(=O)c1sccc1Cl)N(C)C | 0.12 |
| CCCN(CC1CC1)C(=O)COC(=O)c1oc2ccc(OCC)cc2c1C | -27.8 |
| O=C(NCc1cccc(F)c1)C1CCN(S(=O)(=O)Cc2ccccc2)CC1 | 7.89 |
| C/C(=N\NC(=O)C1(C)CC1(Br)Br)c1ccc(NC(=O)C2CCC2)cc1 (stereo not shown) | 7.51 |
| COC(=O)CCC(=O)OC1(C)C(=O)C2=CN(C3CC3)C(c3ccc(OC)cc3)=CC2=C(Br)C1=O (stereo not shown) | 14.4 |
| CCCCCC1CCC(C(=O)N2CCOCC2)CC1 (stereo not shown) | -2.44 |
| CC(C)(C)NC(=O)[C@@H]1C[C@@H]2CCCC[C@@H]2CN1C[C@@H](O)[C@H](Cc1ccccc1)NC(=O)[C@H](CC(N)=O)NC(=O)c1ccc2ccccc2n1.CS(=O)(=O)O | -72.1 |
| O=C(NCCc1ccccc1)C(=O)NCC1CCCN1S(=O)(=O)c1ccccc1 (stereo not shown) | -41.9 |
| CN1C(CC(=O)Nc2ccc(Br)cc2)c2ccccc2CC1(C)C (stereo not shown) | -38.2 |
| CC(C)(C)C(=O)N1CCN(c2nc3ccc(Br)cc3s2)CC1 | -8.45 |
| Cc1nc(SCCc2ccccc2)[nH]c(=O)c1C | 19.6 |
| COc1ccc2c(c1OC)CN(C)CCc1cc3c(cc1C(=O)C2)OCO3 | -81 |

| Structure (SMILES) | hERG current change (%, negative = inhibition) at 10uM [%] |
| --- | --- |
| CCOC(=O)c1c(C)[nH]c(C(=O)COC(=O)/C=C/c2ccc(O)c(OC)c2)c1C | 2.87 |
| CCN(CC)C(=O)C1CCCN(c2ccc([N+](=O)[O-])cc2/C=N/NC(=O)c2cccc(Br)c2)C1 (stereo not shown) | -0.713 |
| CCOC(=O)CN(C(=O)COc1nc(-c2ccccc2)cc(C)c1C#N)c1ccc(F)cc1 | 1.18 |
| CC(C)(C)NC(=O)C(c1ccc(O)cc1)N(C(=O)Cn1nnc(-c2ccc(F)cc2)n1)c1ccccc1F (stereo not shown) | -1.66 |
| CCOC(=O)C1(Cc2ccccc2)CCN(Cc2cccc3c2OCO3)CC1 | -36.7 |
| C=CCOc1ccc(Br)cc1CNCCO.Cl | 0.469 |
| COc1ccc(C(=O)NCC(=O)NCC(=O)OCC(=O)c2ccc(Br)cc2)cc1 | 15.3 |
| CCN(CC)CCCOC(=O)C(c1ccccc1)c1ccccc1.Cl | -56.5 |
| CCc1nnc(NC(=O)CN2CCN(Cc3cccc(Cl)c3)CC2)s1 | -8.15 |
| Cc1cc(C(=O)CN2CCC(C)CC2)c(C)n1-c1ccccc1F | -5.74 |
| CCCC(c1nnnn1CC(=O)OCC)N(Cc1cc2c(C)cc(C)cc2[nH]c1=O)C1CCCC1 (stereo not shown) | 22.1 |
| CCOc1ccc2nc(NC3=NC(C)(C)C=C(C)N3)nc(C)c2c1 | -47.8 |
| CCOC(=O)COn1c(=O)c(-c2ccc(OC)cc2)[n+]([O-])c2ccccc21 | -1.13 |
| O=C(C[n+]1ccccc1)N/N=C/c1ccc(C(=O)O)cc1.[Cl-] | 0.121 |
| CCOC(=O)C1CCCN(C(=O)c2ccc(Cl)c(S(=O)(=O)N3CCCCC3)c2)C1 (stereo not shown) | -13.8 |
| O=C(CN1CCOCC1)N/N=C/c1ccc(-c2cccc(Cl)c2Cl)o1 | -73.4 |
| COc1cc(CNCCO)cc(Br)c1OCc1ccccc1.Cl | -25.4 |
| CCc1cc2c(NCCO)ncnc2s1 | 14.3 |
| Cc1ccccc1S(=O)(=O)Cc1ccc(C(=O)NCCCN(C)Cc2ccccc2)o1 | -56.2 |
| CC(C)(C)c1nn(-c2ccccc2)c2[nH]c(=O)c(CNc3ccc4c(c3)OCCO4)cc12 | -4.99 |
| COc1ccc(CCNCC(O)COc2ccc(Cl)cc2)cc1OC.Cl (stereo not shown) | -72.1 |
